Only some compounds are listed: those with a hit (about 2.1% of all), similar ones and a draw of the others.
p53 reactivator: mutant p53 re-activation in reporter cells; H1299 p53-A138V BP100-luciferase reporter, luminescence, 24 h; Potency, µM (titrated, usually from 92.2 µM), for inactives: at the top dose activity change, positive = activation, hits mostly activators; 320,000 compounds, 0.063% hits; AID 504706; note: potency is the fitted concentration of half-maximal effect; % of control where 0% means no effect; nearly all actives have a fitted effect of over 45% in size
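H1299 (p53-null), stable ts p53-A138V + BP100-Luc; 1000 cells/well, Opti-MEM/10% FBS; cpd 4 pt, 1:5; 24 h, 37 deg C, 5% CO2; detection reagent 10 min RT; luminescence.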
uPA surface inh: inhibitors of cell surface uPA generation; Potency, µM (titrated, usually from 38.3 µM), without a hit: top-dose activity change, negative = inhibition, hits mostly inhibitors; cell surface uPA generation assay, qHTS; 330,000 compounds, 0.31% hits; active = well fitted inhibition curve with a large enough effect; inconclusive = small, poorly fitted or top-dose-only effect; inactive = no such curve, though single readings can be large or run the other way; tested in mouse RAW 264.7 cells; note: potency is the fitted concentration of half-maximal effect; % is set by controls: 0 for no effect and ±100 for the full control effect; nearly all actives have a fitted effect of over 55% in size
B2AR arrestin: beta2AR (human) beta-arrestin recruitment activity; P07550; beta-arrestin recruitment to beta2AR, cell-based reporter; Potency, µM (series often up to 46.1 µM), inactives show top-dose activation, hits mostly activators; 330,000 compounds, 0.02% hits; AID 492947;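 note: potency is the fitted concentration of half-maximal effect; 0% = DMSO controls and full agonism = EC100 isoproterenol or metaproterenol; nearly all actives have a fitted effect of over 65% in size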
Mito fusion act: blocks mitochondrial division or promotes mitochondrial fusion; S. cerevisiae fusion-defective mutant growth rescue, CellTiterGlo 48 h; Potency, µM (titrated, usually from 46.1 µM), for inactives: at the top dose growth rescue (activation), most hits filed as activators; 320,000 compounds, 0.23% hits; AID 485298; note: potency is the fitted concentration of half-maximal effect; % of control where 0% means no effect; nearly all actives have a fitted effect of over 45% in size
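Yeast fusion mutant, YPEG (non-fermentable carbon), compound, 48 h at 37C non-permissive; CellTiterGlo added, 10 min RT, luminescence read. Rescued growth = division inhibition.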
Giardia kill: Giardia lamblia killing. Giardia lamblia trophozoite viability. activity change, % at 7.66 µM, hits read low. 340,000 compounds, 0.15% hits; in the data active = activity change below about -80%; inconclusive = between about -30% and that limit;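 note: parasites exposed to compound for two days anaerobically before the ATP read; % is set by controls: 0 for no effect and ±100 for the full control effect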
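Giardia trophozoites, 100 cells per well, were exposed to compounds for 48 hrs at 37 deg C under anaerobic conditions; viability was then read as ATP content by bioluminescence after 15-30 min at room temperature.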
ClpP mod: qHTS Assay for Activators of ClpP; purified B. subtilis ClpP, FRET peptide cleavage, 20 min; 340,000 compounds, 1.9% hits; Potency, µM (series often up to 57.5 µM), inactives show at the highest dose activity change, negative = active; ATP-dependent Clp protease proteolytic subunit (Bacillus subtilis (strain 168)), P80244; active = well fitted falling curve with a large enough effect; inconclusive = small, poorly fitted or top-dose-only effect; inactive = no such curve, though single readings can be large or run the other way; note: potency is the fitted concentration of half-maximal effect; the source files actives as falling curves though it sought activators and does not explain the sign; nearly all actives have a fitted effect of over 65% in size
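FRET quenching reversal measured ClpP activation: 10 microg/mL B. subtilis ClpP at pH 8 with the FRET-FV decapeptide, read at 430 nm after 320 nm excitation. The 20-min minus 0-min signal was scaled between DMSO/no-enzyme wells and ADEP (5.8 microM final).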
Starred values were filed as active, the others as inactive; u = inconclusive; x = not tested or not shown; [ ] = dose if it differs, or a comment. Unless noted, calls come from the whole dose curve; as a rule, active = well fitted curve in the direction sought with a large enough effect; inconclusive = small, poorly fitted or top-dose-only effect, or another doubt; inactive = no such curve, though single readings can be large; an effect the other way counts as inactive or inconclusive.

SMILES | p53 reactivator | uPA surface inh | B2AR arrestin | Mito fusion act | Giardia kill | ClpP mod
Cc1ccc(Nc2cc(C(=O)NC3CCCC3)c3ccccc3n2)cc1C | x | x | x | x | x | 45%
Cc1csc(NC(=O)c2ccco2)n1 | -6% | 5% | 0% | -4% | -1 | 22µM*
CC(=O)Nc1nc2n(n1)C(c1ccccc1)C=C(c1ccccc1)N2 (configuration not stated) | 9% | -3% | 0% | -1% | -7 | 28µM*
Cc1ccc(-c2noc(-c3nnn(CC(=O)Nc4cccc(C(F)(F)F)c4)c3N)n2)cc1 | x | x | x | x | x | -4%
N#Cc1nc(-c2ccc(COc3ccc(Cl)cc3)o2)oc1N1CCN(c2ccccc2)CC1 | x | x | x | x | x | -8%
CCCCCc1ccc(OCCCC[n+]2ccccc2)c(CCCCC)c1 | -8% | -12% | 0% | 28% | -5 | x
Cc1nc2ccc3nc(NC(=O)c4ccc5c(c4)OCCO5)sc3c2s1 | 3% | 1% | 0% | -2% | -16 | -10%
CCC(Sc1ncccc1C(=O)Oc1cccc([N+](=O)[O-])c1)C(=O)Nc1ccccc1OC (configuration not stated) | 20% | -4% | 0% | 17% | 24 | 35µM*
CS(=O)(=O)N1CCN(c2ccc(NC(=O)c3cc4ccccc4o3)cc2)CC1 | x | 9% | -1% | 1% | -25 | 0%
CCCCNC(=O)C1(C)CCCCN1C(=O)c1ccc2sccc2c1 (configuration not stated) | x | x | x | x | x | 2%
Cc1cccc(N2CCN(S(=O)(=O)c3ccc4c(c3)NC(=O)C(C)S4)CC2)c1C (configuration not stated) | 7% | -6% | 0% | 11µM* | 17 | -1%
COc1cccc(/C=C/C(=O)c2c(O)cc(C)oc2=O)c1O | u | 1% | 0% | -16% | -2 | 0%
N#Cc1ccccc1NC(=O)Nc1cccc(Cl)c1 | x | -1% | x | 2% | 2 | 28µM*
N#Cc1nc(-c2ccco2)oc1N1CCc2ccccc2C1 | 5% | x | 0% | 8% | -18 | 14µM*
COc1ccc(-c2cc(C(=O)N3CCCCCC3)c3ccccc3n2)cc1OC | x | x | x | x | x | -19%
CCN(CC)CCCNC(=O)CCc1c(C)n(CC)c2cc(-c3ccccc3OC)nn2c1=O | 2% | 1% | 0% | -1% | -10 | 4%
O=C(NCc1cccs1)c1nn(-c2ccccc2F)nc1CO | x | x | x | x | x | 1%
Cc1nc2c(-c3ccccc3)c(C)[nH]n2c(=O)c1Cc1ccccc1 | 2% | -5% | 0% | 1% | 22 | x
CCOC(=O)c1cc2c(=O)n3ccccc3nc2n(Cc2ccco2)c1=NC(=O)c1cccc(C)c1 | x | x | x | x | x | 4%
CCOC(=O)c1ccc(NS(=O)(=O)c2ccc(Br)s2)cc1 | x | x | x | x | x | -1%
COc1ccc(N2CC(NC(=O)/C=C\c3ccc4c(c3)OCO4)CC2=O)cc1 (configuration not stated) | x | x | x | x | x | 28µM*
CCOC(=O)C1=CN(C)C=C(C(=O)OCC)C1c1ccsc1 | -21% | 2% | 0% | 24% | -7 | 8.9µM*
N#Cc1c(N)sc2c1CCN(CCc1ccccc1)C2 | -3% | 2% | 3% | -1% | -7 | 22µM*
O=C(NCCCN1CCCC1=O)c1cccc(NS(=O)(=O)c2ccccc2)c1 | -4% | 8% | 0% | -4% | 22 | 35µM*
Cc1noc2c1C(c1ccc(N(C)C)cc1)C1=C(CC(C)(C)CC1=O)N2 (configuration not stated) | 0% | -14% | 0% | 4% | 7 | -3%
SMILES | p53 reactivator | uPA surface inh | B2AR arrestin | Mito fusion act | Giardia kill | ClpP mod
COc1cccc(-c2nnc(Nc3nc4c(F)cccc4s3)o2)c1 | u | u | 0% | 9% | u | 28µM*
O=C(Nc1ccccc1-c1nnc(SCc2ccccc2Cl)o1)c1ccccc1 | -4% | x | -1% | 5% | 1 | 20µM*
Cc1ccc(CNC(=O)c2ccccc2N)cc1 | 3% | 9% | 4% | 3% | 1 | 28µM*
CN1c2ccccc2-c2nc3ccccc3n2C1c1ccccn1 (configuration not stated) | -2% | -2% | 0% | -6% | -3 | -1%
O=C(COC(=O)c1ccccc1NCCO)NCCC1=CCCCC1 | 11% | 0% | 0% | 4% | 9 | 25µM*
COc1cc2c(NC3CCN(C)CC3)nc(N3CCCN(C)CC3)nc2cc1OCc1ccccc1 | x | x | x | x | x | 4%
O=C(Cc1ccc(Br)cc1)Nc1ncc([N+](=O)[O-])s1 | u | 8% | 0% | 5% | -93* | -1%
Cc1c(C(=O)N2CCN(c3ncccn3)CC2)sc2nc3n(c(=O)c12)CCCC3 | x | -1% | x | 0% | -10 | 28µM*
CCOc1ccc(CCNC(=O)Cn2ncn3c(cc4ccccc43)c2=O)cc1OCC | x | x | x | x | x | -4%
COc1ccccc1N1CCN(Cc2cc(Br)c(O)c3ncccc23)CC1 | 12% | 2.8µM* | 0% | 2% | 0 | -2%
COc1ccccc1-c1nc(-c2ccccn2)no1 | -8% | 1.4µM* | 0% | -7% | u | -19%
O=C(/C=C/c1cccnc1)c1ccc([N+](=O)[O-])cc1 | -18% | -6% | 0% | -1% | 42 | x
CSc1ccc(CCNC(=O)CCc2c(C)nc3c(c(C)nn3-c3ccccc3)c2C)cc1 | x | x | x | x | x | -6%
C(=C\c1nc2ccccc2[nH]1)/c1ccccc1 | -3% | u | 0% | -6% | u | u
CCc1ccc(NCc2cc3cc4c(cc3n(CC(=O)Nc3ccccc3Cl)c2=O)OCO4)cc1 | x | x | x | x | x | 4%
CC(C)(C)C(=O)Nc1sc2c(c1-c1nc3ccccc3[nH]1)CCCC2 | 8% | x | 0% | -3% | 3 | 22µM*
CCCCCCCC(=O)N/N=C/c1ccc([N+](=O)[O-])o1 | 24% | -29% | 0% | 20µM* | -88* | 1%
Cc1ccc(S(=O)(=O)N(CC(=O)Nc2cccnc2)c2cccc([N+](=O)[O-])c2)cc1 | -43% | 11µM* | 0% | 0% | -2 | -2%
COc1ccc([C@]23Cc4cc(OC)c(OC)cc4C(O2)C2=C(CC(C)(C)CC2=O)O3)cc1 | x | x | -1%[9.22 µM] | 0%[9.22 µM] | x | x

Screening results deposited in PubChem BioAssay by National Center for Advancing Translational Sciences (NCATS).
